Records with an inconclusive call do not appear. Active and inactive are the calls of the source. Calls come from the whole dose curve; as a rule, active = well fitted inhibition curve with a large enough effect; inconclusive = small, poorly fitted or top-dose-only effect; inactive = flat fitted curve, though single readings scatter.
Assay: qHTS of Trypanosoma Brucei Inhibitors: LOPAC Validation (AID 624147)
Conditions: purified enzyme assay, luminescence, 45 min; series mostly up to 57.5 µM
Outline: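 ADP (130 uM final) triggers the TbPYK reaction after compound addition; incubation is 45 min at room temperature. Kinase-Glo Plus is then added and luminescence imaged. Normalized data are fitted to concentration-effect curves.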
With `COc1cc2c(cc1O)CC[C@@H]1[C@@H]2CC[C@]2(C)[C@@H](O)CC[C@@H]12` the outcome was “inactive”. In the case of `CC[C@H](C)C(=O)O[C@H]1CCC=C2C=C[C@H](C)[C@H](CC[C@@H]3C[C@@H](O)CC(=O)O3)[C@H]21`, the outcome was “inactive”. In the case of `CNCCC(Oc1ccccc1C)c1ccccc1` (stereo not given), the outcome was “inactive”. In the case of `O=C(O)c1cc2cc(Cc3cccnc3)ccc2o1`, the outcome was “inactive”. In the case of `Oc1ccc(O)cc1`, the outcome was “inactive”. With `CCCC1O[C@@H]2C[C@H]3[C@@H]4CCC5=CC(=O)C=C[C@]5(C)[C@H]4[C@@H](O)C[C@]3(C)[C@]2(C(=O)CO)O1` (stereo not given in full) the outcome was “inactive”. With `CC(=O)O[C@H]1C[C@@H]2CC[C@@H]3[C@H](CC[C@@]4(C)[C@H]3C[C@H]([N+]3(C)CCCCC3)[C@@H]4OC(C)=O)[C@@]2(C)C[C@@H]1[N+]1(C)CCCCC1` the outcome was “inactive”. In the case of `CC(C)COC(=O)OCN1C(=O)CN(CCN2CC(=O)N(COC(=O)OCC(C)C)C(=O)C2)CC1=O`, the outcome was “inactive”. For `COc1cc(NS(C)(=O)=O)ccc1Nc1c2ccccc2nc2ccccc12`, the outcome was “inactive”. With `C[C@@H]1C(=O)NC2=Nc3cccc(Cl)c3CN21` the outcome was “inactive”. In the case of `C[N+]1(CCCCC[N+]2(C)CCCC2)CCCC1`, the outcome was “inactive”. In the case of `Nc1cc(Cl)c(NC2=NCCN2)c(Cl)c1`, the outcome was “inactive”. With `N[C@@H](Cc1cnc[nH]1)C(=O)O` the outcome was “inactive”. For `CC(C)C[C@H]1C(=O)N2CCC[C@H]2[C@]2(O)O[C@](NC(=O)[C@@H]3C=C4c5cccc6[nH]c(Br)c(c56)C[C@H]4N(C)C3)(C(C)C)C(=O)N12`, the outcome was “inactive”. For `CCCn1c(=O)[nH]c(=O)c2[nH]cnc21`, the outcome was “inactive”. For `CC(CCc1ccccc1)NCC(O)c1ccc(O)c(C(N)=O)c1` (stereo not given), the outcome was “inactive”. With `CC1(C)CCC(NC(=O)[C@@H](N)CCC(=O)O)CC1` the outcome was “inactive”. In the case of `CCC(NC(C)C)C(O)c1ccc(O)c(O)c1` (stereo not given), the outcome was “inactive”. For `CN1C2CCC1CC(OC(=O)c1c[nH]c3ccccc13)C2` (stereo not given), the outcome was “inactive”. In the case of `C1CCc2nnnn2CC1`, the outcome was “inactive”. In the case of `CNCCC=C1c2ccccc2CCc2ccccc21`, the outcome was “inactive”. For `N[C@H](CO)C(=O)O`, the outcome was “inactive”. For `O=C1CCC(c2ccc(-n3ccnc3)cc2)=NN1`, the outcome was “inactive”. For `COC(=O)[C@H]1[C@H]2C[C@H]3c4[nH]c5ccccc5c4CCN3C[C@H]2CC[C@@H]1O`, the outcome was “inactive”. In the case of `C[C@]12CC[C@@H]3c4ccc(O)cc4CC[C@H]3[C@@H]1CC[C@@H]2O`, the outcome was “inactive”.

Reference: PubChem BioAssay (NCATS)
